# Compounds without any hit were thinned out: in the full panel of roughly 83,000, 20% have a hit.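 In brief: 96-well plates, 48 h treatment, single concentration, percent growth endpoint.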 A number with no mark means an inactive call. Activity calls are given as the source filed them. The calls were made as follows: active = growth percent below 10; inactive = the rest.
# System: OVCAR-4 ovarian
# Experiment: NCI-60 one-dose screen, 48 h (100 = growth as untreated, 0 = no growth, -100 = all killed)
# Conditions: 10 µM unless noted
row,SMILES,growth
1,Nc1cc2ccccc2c(=O)n1NC(=O)c1ccc(I)cc1,100%
2,CC(=O)Nc1cccc(Nc2nc(N[C@H]3CCCc4ccccc43)c3ccccc3n2)c1,104%
3,CCN(CC)C(=O)N/C(N)=N/c1nc2ccccc2s1,22.2%
4,O=C(O)c1cccc(-c2ccc(/C=N/NC(=O)c3[nH]c4ccc(Br)cc4c3-c3ccccc3)o2)c1,73%
5,NS(=O)(=O)c1ccc(-n2cc(-c3cccc(NC(=O)c4cc(C(F)(F)F)cc(C(F)(F)F)c4)c3)nn2)cc1,85.9%
6,C[C@H](Nc1nc(NCCc2ccccc2)nc2ccccc12)c1ccccc1,-31.4% (active)
7,C(=C\c1cc(/C=C/c2ccccc2)c2ccccc2n1)/c1ccccc1,98.6%
8,C=C1CC[C@@H]2[C@]3(C)COC(c4cn(-c5ccccc5)nc4-c4ccccc4)O[C@@H]3CC[C@@]2(C)[C@@H]1C/C=C1/C(=O)OC[C@H]1O (stereo partly specified),-30.4% (active)
9,N#Cc1c(-c2cccc3ccccc23)cc(-c2cccc(OCC(=O)O)c2)[nH]c1=O,91.9%
10,O=C(/C=C/c1cccc(OCc2ccc(F)cc2)c1)c1nc2ccccc2[nH]1,62.5%
11,CCOC(=O)C1=C(N)N(c2ccccc2)C2=C(C(=O)CC(C)(C)C2)C1c1cccc(Cl)c1Cl (stereo unspecified),65.8%
12,CC(C)c1ccc2c(N)c(C(=O)Nc3ccc(C(F)(F)F)cn3)sc2n1,32.4%
13,COc1ccc2cc([C@H](C)C(=O)N/N=C/c3ccc(Br)cc3)ccc2c1,100%
14,CC(=O)Oc1ccccc1C(=O)[Se]CC(=O)Nc1cccc(C(F)(F)F)c1,39.6%
15,COc1ccc(NC(=O)c2sc3nc(C(C)C)ccc3c2N)cc1,56.7%
16,CC1=C(C(=O)OCc2ccccc2)C(c2c(O)cc(O)cc2O)n2c(nc3ccccc32)N1 (stereo unspecified),84%
17,N#Cc1ccc(/C=N/NC(=O)c2[nH]c3ccc(Br)cc3c2-c2ccccc2)o1,35%
18,CC1=C(C(=O)OC(C)C)C(c2cccc(O)c2)NC(=S)N1 (stereo unspecified),98%
19,COc1cc(-c2ccc(/C=N/NC(=O)c3[nH]c4ccc(Br)cc4c3-c3ccccc3)s2)cc(OC)c1OC,93.7%

row,SMILES,growth
1,COc1cc(/C=C/C(=O)c2nnn(-c3ccc(Cl)cc3)c2C)cc(OC)c1OC,34.7%
2,CC1=C(C(=O)OCc2ccccc2)C(c2ccc(-n3cncn3)cc2)n2c(nc3ccccc32)N1 (stereo unspecified),83.2%
3,COc1cc(-c2cc(-c3cccc(OCC(=O)O)c3)[nH]c(=O)c2C#N)cc(OC)c1OC,98.2%
4,CSc1ccc(C(=O)Nc2ccc3nn(/C(C#N)=C/c4ccccn4)nc3c2)cc1,15.8%
5,CSc1ccc(NC(=O)c2ccc3nn(/C(C#N)=C/c4ccccn4)nc3c2)cc1,-57.2% (active)
6,CC1CCCCN1CCCNC(=O)N/C(N)=N/c1nc2ccccc2s1 (stereo unspecified),74.9%
7,O=C(O)c1ccc(-c2ccc(/C=N/NC(=O)c3[nH]c4ccc(Br)cc4c3-c3ccccc3)s2)cc1,22.5%
8,CSc1ccccc1NC(=O)c1ccc2nnn(/C(C#N)=C/c3ccccn3)c2c1,-96.5% (active)
9,Clc1cccc(Cl)c1/C=C/c1cc(/C=C/c2ccc(Br)cc2)c2ccccc2n1,93.8%
10,C=C1CC[C@@H]2[C@]3(C)COC(c4cn[nH]c4-c4ccc(OC)cc4)O[C@@H]3CC[C@@]2(C)[C@@H]1C/C=C1/C(=O)OCC1O (stereo partly specified),3.78% (active)
11,CSc1ccc(C(=O)Nc2ccc3nnn(/C(C#N)=C/c4ccccn4)c3c2)cc1,37%
12,CC(=O)Nc1cccc(Nc2nccc(N[C@@H](C)c3ccccc3)n2)c1,50.7%
13,O=C(N/N=C/c1ccc(-c2ccc(O)cc2)s1)c1[nH]c2ccc(Br)cc2c1-c1ccccc1,20.3%
14,COc1cc(CNC(=O)/C=C/c2ccc3c(c2)OCO3)ccc1OCc1cn(-c2cccc(C(F)(F)F)c2)nn1,34.9%
15,O=C(O)c1ccc(-c2ccc(/C=N/NC(=O)c3[nH]c4ccc(Br)cc4c3-c3ccccc3)o2)cc1,38%
16,CCCCOc1ccc(NC(=O)c2sc3nc(C)ccc3c2N)cc1,1.32% (active)
17,Cc1ccc2c(N)c(C(=O)Nc3ccc(-c4ccccc4)cc3)sc2n1,47.3%
18,COc1ccc2nc(Nc3cccc(NC(=O)c4ccc(CN5CCCN(C)CC5)c(C(F)(F)F)c4)c3)ccc2c1,-94.4% (active)
19,N#Cc1c(-c2cccnc2)cc(-c2ccc3ccccc3c2)[nH]c1=O,64.6%

# System: SK-OV-3 ovarian
# Experiment: as above
# Conditions: 10 µM unless noted
row,SMILES,growth
1,Nc1cc2ccccc2c(=O)n1NC(=O)c1ccc(I)cc1,91.9%
2,CC(=O)Nc1cccc(Nc2nc(N[C@H]3CCCc4ccccc43)c3ccccc3n2)c1,91.6%
3,CCN(CC)C(=O)N/C(N)=N/c1nc2ccccc2s1,71.9%
4,O=C(O)c1cccc(-c2ccc(/C=N/NC(=O)c3[nH]c4ccc(Br)cc4c3-c3ccccc3)o2)c1,110%
5,NS(=O)(=O)c1ccc(-n2cc(-c3cccc(NC(=O)c4cc(C(F)(F)F)cc(C(F)(F)F)c4)c3)nn2)cc1,68.4%
6,C[C@H](Nc1nc(NCCc2ccccc2)nc2ccccc12)c1ccccc1,-88.9% (active)
7,C(=C\c1cc(/C=C/c2ccccc2)c2ccccc2n1)/c1ccccc1,121%
8,C=C1CC[C@@H]2[C@]3(C)COC(c4cn(-c5ccccc5)nc4-c4ccccc4)O[C@@H]3CC[C@@]2(C)[C@@H]1C/C=C1/C(=O)OC[C@H]1O (stereo partly specified),12.6%
9,N#Cc1c(-c2cccc3ccccc23)cc(-c2cccc(OCC(=O)O)c2)[nH]c1=O,108%
10,O=C(/C=C/c1cccc(OCc2ccc(F)cc2)c1)c1nc2ccccc2[nH]1,92.9%
11,CCOC(=O)C1=C(N)N(c2ccccc2)C2=C(C(=O)CC(C)(C)C2)C1c1cccc(Cl)c1Cl (stereo unspecified),82%
12,CC(C)c1ccc2c(N)c(C(=O)Nc3ccc(C(F)(F)F)cn3)sc2n1,83.9%
13,COc1ccc2cc([C@H](C)C(=O)N/N=C/c3ccc(Br)cc3)ccc2c1,97.7%
14,CC(=O)Oc1ccccc1C(=O)[Se]CC(=O)Nc1cccc(C(F)(F)F)c1,0.121% (active)
15,COc1ccc(NC(=O)c2sc3nc(C(C)C)ccc3c2N)cc1,97.9%
16,CC1=C(C(=O)OCc2ccccc2)C(c2c(O)cc(O)cc2O)n2c(nc3ccccc32)N1 (stereo unspecified),44.4%
17,N#Cc1ccc(/C=N/NC(=O)c2[nH]c3ccc(Br)cc3c2-c2ccccc2)o1,44%
18,CC1=C(C(=O)OC(C)C)C(c2cccc(O)c2)NC(=S)N1 (stereo unspecified),97.9%
19,COc1cc(-c2ccc(/C=N/NC(=O)c3[nH]c4ccc(Br)cc4c3-c3ccccc3)s2)cc(OC)c1OC,99.6%

row,SMILES,growth
1,COc1cc(/C=C/C(=O)c2nnn(-c3ccc(Cl)cc3)c2C)cc(OC)c1OC,59.4%
2,CC1=C(C(=O)OCc2ccccc2)C(c2ccc(-n3cncn3)cc2)n2c(nc3ccccc32)N1 (stereo unspecified),73.8%
3,COc1cc(-c2cc(-c3cccc(OCC(=O)O)c3)[nH]c(=O)c2C#N)cc(OC)c1OC,100%
4,CSc1ccc(C(=O)Nc2ccc3nn(/C(C#N)=C/c4ccccn4)nc3c2)cc1,30.8%
5,CSc1ccc(NC(=O)c2ccc3nn(/C(C#N)=C/c4ccccn4)nc3c2)cc1,-2.79% (active)
6,CC1CCCCN1CCCNC(=O)N/C(N)=N/c1nc2ccccc2s1 (stereo unspecified),58.8%
7,O=C(O)c1ccc(-c2ccc(/C=N/NC(=O)c3[nH]c4ccc(Br)cc4c3-c3ccccc3)s2)cc1,16.8%
8,CSc1ccccc1NC(=O)c1ccc2nnn(/C(C#N)=C/c3ccccn3)c2c1,63.1%
9,Clc1cccc(Cl)c1/C=C/c1cc(/C=C/c2ccc(Br)cc2)c2ccccc2n1,98.2%
10,C=C1CC[C@@H]2[C@]3(C)COC(c4cn[nH]c4-c4ccc(OC)cc4)O[C@@H]3CC[C@@]2(C)[C@@H]1C/C=C1/C(=O)OCC1O (stereo partly specified),6.09% (active)
11,CSc1ccc(C(=O)Nc2ccc3nnn(/C(C#N)=C/c4ccccn4)c3c2)cc1,64.4%
12,CC(=O)Nc1cccc(Nc2nccc(N[C@@H](C)c3ccccc3)n2)c1,38.9%
13,O=C(N/N=C/c1ccc(-c2ccc(O)cc2)s1)c1[nH]c2ccc(Br)cc2c1-c1ccccc1,31.6%
14,COc1cc(CNC(=O)/C=C/c2ccc3c(c2)OCO3)ccc1OCc1cn(-c2cccc(C(F)(F)F)c2)nn1,47.4%
15,O=C(O)c1ccc(-c2ccc(/C=N/NC(=O)c3[nH]c4ccc(Br)cc4c3-c3ccccc3)o2)cc1,41.1%
16,CCCCOc1ccc(NC(=O)c2sc3nc(C)ccc3c2N)cc1,-15.9% (active)
17,Cc1ccc2c(N)c(C(=O)Nc3ccc(-c4ccccc4)cc3)sc2n1,60.3%
18,COc1ccc2nc(Nc3cccc(NC(=O)c4ccc(CN5CCCN(C)CC5)c(C(F)(F)F)c4)c3)ccc2c1,-62.4% (active)
19,N#Cc1c(-c2cccnc2)cc(-c2ccc3ccccc3c2)[nH]c1=O,112%
